Experimental data taken from PubChem BioAssay AID652104 (National Center for Advancing Translational Sciences (NCATS), 2013).
Screen size: about 410,000 compounds; about 7,200 (1.8%) were called active. Roughly 7% stayed inconclusive and do not appear here. Many of the other results were omitted from the sample, so actives are more common in it than they were. A number with no mark means an inactive call. Calls come from the whole dose curve; as a rule, active = well fitted activation curve with a large enough effect; inconclusive = small, poorly fitted or top-dose-only effect, or another doubt; inactive = no such curve, though single readings can be large or run the other way.

Test: qHTS of TDP-43 Inhibitors; note: nearly all actives have a fitted effect of over 50% in size; for growth rescue (activation): % of control where 0% means no effect
Details: TDP-43 expressing yeast growth rescue, BacTiter-Glo, 24 h; series mostly up to 46.1 µM; growth rescue (activation): at the top concentration
Method in brief: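 Growth rescue of TDP-43-toxic yeast measured as ATP luminescence (BacTiter-Glo). Cells grown to mid-log in raffinose, induced in galactose at OD600=0.02, exposed to compound 24 hr at 30 deg C.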
Potency is the fitted concentration of half-maximal effect.

SMILES	Potency	growth rescue (activation)
O=C1C2C3C=CC(C3)C2C(=O)N1c1ccc(S(=O)(=O)Nc2nccs2)cc1 (configuration not stated)		-11.2%
Cc1cccc(C(=O)Nc2ccc(-c3nc4ccccc4s3)c(C)c2)c1		29.6%
CCOC(=O)c1ccc(NC(=O)c2c(NCc3cccc(OC)c3)sc3c2CCC3)cc1		8.24%
CCn1c2ccccc2c2cc(CN3CCN(Cc4cccc(Cl)c4)CC3)ccc21		6.14%
COc1ccc2[nH]c3ccc(OC)cc3c2c1	8.91 µM (active)	
O=C(COC(=O)c1cccc(Cl)c1Cl)NC1CCCCCC1		5.99%
CCCC(=O)Nc1ccc2oc(-c3ccc(O)c(Br)c3)nc2c1		18%
Cc1ccc(-c2nc(COC(=O)c3c(C)noc3C)cs2)cc1		1.65%
CCOC(=O)C1=C(c2ccccc2)Nc2ncnn2C1c1ccc(Cl)cc1 (configuration not stated)		-5.42%
O=C(CSc1oc(-c2ccccc2)nc1S(=O)(=O)c1ccc(Br)cc1)NC1CCCCC1		9.58%
O=C(C1CCN(c2nnc(-n3cccc3)s2)CC1)N1CCc2ccccc2C1	35.5 µM (active)	
Cn1c(C(=O)Nc2cccc(C(F)(F)F)c2)cc2c(=O)n3ccccc3nc21		15%
COc1ccc(Br)cc1C1CC(=O)Nc2c1c(C)nn2-c1nc(C)cc(C)n1 (configuration not stated)		10.5% [at 9.22 µM]
CCC(=O)N1CCc2cc(CNC(=O)Nc3ccccc3Cl)ccc21		22.9%
COc1cc(CN(CC2CCCO2)C(=O)c2ccccc2F)cc(OC)c1OC (configuration not stated)		6.37%
COc1ccc(OC)c(C(=O)c2ccc(C(=O)N3CCN(Cc4csc(C)n4)CC3)cc2)c1		-12.4%
CCN(CCCNC(=O)c1ccc(Sc2ccc(C)cc2)c(NC(C)=O)c1)c1cccc(C)c1		14.4%
Cc1ccc(S(=O)(=O)N(Cc2nc(-c3ccc(Cl)cc3)no2)C2CCCCC2)cc1		7.13%
C=C1C(=O)OC2C1CCC(C)=CCCC1(C)OC21 (configuration not stated)	14.1 µM (active)	
Nc1nc(NCC2CCCO2)nc(Nc2ccccc2F)c1[N+](=O)[O-] (configuration not stated)		-0.227%
CCOc1ccc(N(CC)S(=O)(=O)N2CCCC(C(=O)NCc3ccc(SC)cc3)C2)cc1 (configuration not stated)		14.4%
CC(=O)Oc1ccc(-c2cccc(C(=O)N3CCCCC3)c2)cc1		-16% [at 1.82 µM]
Cc1cc(Br)cn2c(Cc3cccc(F)c3)c(-c3cccc(Br)c3)nc12		0%
CCOC(=O)c1ccc[n+](CC(=O)Nc2ccccc2OC(F)F)c1		1.27% [at 0.397 µM]
C[C@@H]1NS(=O)(=O)c2cc(Cl)ccc2O[C@@H]1c1ccccc1	17.8 µM (active)	

SMILES	Potency	growth rescue (activation)
CCOC(=O)c1cc2c(=O)n3ccccc3nc2n(CC2CCCO2)c1=NC(=O)c1ccccc1Br (configuration not stated)		20.8%
COC(=O)c1c(-c2ccc(C)cc2)csc1N	12.6 µM (active)	
O=C(Cc1ccc([N+](=O)[O-])cc1)NCCS(=O)(=O)N1CCN(c2ccccc2)CC1		10.9%
O=S(=O)(c1ccc2nc(N3CCN(c4cccc(Cl)c4)CC3)ccc2c1)N1CCCCC1		4.2%
O=C1C=C(c2ccnc3cc(Cl)ccc23)C[C@@H](c2ccc3c(c2)OCO3)C1	22.4 µM (active)	
COc1cc(NC(=O)c2cc([N+](=O)[O-])ccc2Br)ccc1NC(=O)c1ccco1	10 µM (active)	
COCCNC(=O)CSc1c(C)cnc2c1c(=O)n(C)c(=O)n2C		12.2%
Cc1c(C(=O)N2CCCC2)oc2c1-c1nn(CC(=O)NCc3ccc(OC(C)C)cc3)cc1CC2	20 µM (active)	
Cn1c(SCC(=O)NC2CCCCC2)nnc1-c1cc2ccccc2o1		-2.43%
CCOC(=O)c1ccc(NC(=O)Cn2c(=O)n(-c3ccc(C)cc3)c(=O)c3c2cnn3C)cc1		3.5%
O=C1OCC2=C1C(c1ccc(Cl)cc1)c1cc3c(cc1O2)OCO3 (configuration not stated)		-12.4%
Cc1cccc(C(CC(=O)NCC2(c3ccccc3)CCCC2)c2ccccc2)c1O (configuration not stated)		1.56%
COc1ccc(NC(=O)C2Cc3c(-c4cccc(NC(C)=O)c4)ccnc3O2)cc1OC (configuration not stated)		10.1%
Cc1cc(=O)n(CC(=O)Nc2cccc([N+](=O)[O-])c2)c(-n2nc(C)cc2C)n1		28.7%
CCOC(=O)c1ccc(NC(=O)CC2C(=O)N(c3cccc(OC)c3)C(=O)N2C2CCCCC2)cc1 (configuration not stated)		-1.66%
Cc1ccc(Cl)cc1N1CCN(C(=O)CN2C(=O)COc3ccc(S(=O)(=O)N4CCOCC4)cc32)CC1		16.2%
CCCN(CCC)CCCNC(=O)Cn1cc2c(n1)-c1c(oc(C(=O)N3CCCC3)c1C)CC2		16.9%
Cc1ccccc1NC(=O)CSC(=O)c1ccccc1	14.1 µM (active)	
COc1cc(C(O)c2nc(-c3cnn(C)c3)cs2)ccc1F (configuration not stated)		0%
O=C(NCCCc1ccccc1)c1ccc2c(c1)sc1nc(-c3ccc(F)cc3)cn12		1.87%
Cc1ccc(C2C=C(c3ccc(Cl)cc3)Nc3nc(NC(=O)CCC(=O)O)nn32)cc1 (configuration not stated)		14.3%
O=C(Nc1ccc(F)cc1F)c1cnn(-c2ccc(F)cc2)c1-n1cccc1		19.2%
CNC(=O)c1csc(Cc2c(Cl)sc3ccc(Cl)cc23)n1	20 µM (active)	
COc1cccc(CNC(=O)c2ccc3c(c2)sc2nc(-c4cccc(OC)c4)cn23)c1		11.4%
Cc1cccc(N2CCN(C(=O)CCSCc3ccccc3F)CC2)c1C	20 µM (active)	

SMILES	Potency	growth rescue (activation)
Cc1cccc(N2CCN(C(=O)c3ccc4c(c3)CCN4S(=O)(=O)c3ccccc3)CC2)c1C		18.4%
COc1ccc2c(c1)CCC/C2=N\OC(=O)c1ccccc1F	11.2 µM (active)	
CN(Cc1ccccc1)S(=O)(=O)c1ccc(F)c(C(=O)Nc2cccc(Cl)c2Cl)c1		-4.13%
O=C(Nc1cccc(F)c1)[C@@H]1CCCN1		4.62%
CC(C)c1ccc(NC(=O)C2CCN(c3nc(-c4ccc(C(C)C)cc4)no3)CC2)cc1		15.4%
COc1cc(OC)c(OC)cc1/C=C/c1nc2ccccc2c(=O)n1-c1ccc(Br)c(C)c1	22.4 µM (active)	
Oc1ccc(-c2[nH]ncc2-c2nc3ccccc3s2)c(O)c1		18.5%
CC(C)(C)c1ccc(S(=O)(=O)NC(=O)C2(C)CCN2C(=O)CC2CC2)cc1 (configuration not stated)		12.9%
CC(C)c1ccc(Cn2c(COc3ccccc3)nc3ccccc32)cc1		-4.54%
COc1ccc(-c2noc(CSc3nc4ccc(C)cc4[nH]3)n2)cc1		8.72%
CCOC(=O)c1cnc2c(C)cc(C)cc2c1Nc1ccc(N2CCOCC2)cc1		22.4%
CC(=O)Oc1ccc(N(C(C)=O)S(=O)(=O)c2ccc3ccccc3c2)cc1Br	12.6 µM (active)	
CN=C(c1ccccc1)c1c(C)cccc1C		18%
COc1ccc(C2=CC(c3ccccc3Cl)n3nc(-c4ccc(Cl)cc4)nc3N2)cc1 (configuration not stated)		9.18%
O=C(NC1CC(=O)N(c2ccc(Cl)cc2)C1)C1CCCC1 (configuration not stated)		13.7%
CCOc1ccc(N2CC(c3nc4ccccc4n3CCOc3ccc(OC)cc3)CC2=O)cc1 (configuration not stated)		13.9%
CCC(C)NC(=O)c1cc(Cl)ccc1OC (configuration not stated)		4.16%
CN(C)CCCNC(=S)N1CCN(c2nc(-c3ccccc3)cs2)CC1		-17.3% [at 1.82 µM]
CC(C)c1ccc(C2CC(=O)N3CN(C4CCCCC4)CSC3=C2C#N)cc1 (configuration not stated)		-0.958%
O=C(COC(=O)c1ccc(Cl)nc1)NCc1cccs1		16.7%
CCCn1c2ccccc2c2cnn(CC(=O)N(C)c3ccccc3CC)c(=O)c21	28.2 µM (active)	
O=C(Nc1ccc2nc(SCC(=O)N3CCCc4ccccc43)sc2c1)c1ccc(F)cc1		12.4%
Cc1cc(OC(=O)c2ccccc2)c([N+](=O)[O-])c(=O)[nH]1		-3.46%
CCN1CCN(c2ncnc3c2cnn3-c2ccc(C)c(C)c2)CC1		-11.6%
Cc1ccc(NC(=O)CSc2nc3c(c(=O)[nH]2)CN(Cc2ccc4c(c2)OCO4)CC3)cc1C		-5.01%

SMILES	Potency	growth rescue (activation)
O=C(c1ccco1)n1nc(-c2ccc(Cl)cc2)nc1NCc1ccccc1		5%
COc1ccc(C)cc1Nc1nc2ccccc2c2nnc(C)n12		14.7%
CN(C(=O)CSc1nc2ccc(NC(=O)COc3ccccc3)cc2s1)c1ccccc1		27.4%
CCOc1ccc(CNC(=O)c2cc(-c3ccc(Cl)s3)nc3ccccc23)cc1		22.8%
Cc1[nH]c2ccccc2c1-c1ccc(Cl)nn1		-8.17% [at 9.22 µM]
Cc1ccc(OCC(=O)Nc2ccc3oc(=O)ccc3c2)cc1C		8.17%
O=C(C(=O)N1CCC(c2ccccc2)CC1)c1ccccc1	12.6 µM (active)	
Cc1ccc(-c2nc(CS(=O)(=O)CC(=O)NCc3ccccc3Cl)c(C)o2)cc1		14.5%
O=C(COc1ccc(Cl)cc1)N(Cc1ccco1)Cc1ccco1		14.7%
CCOC(=O)c1ccc(NC(=O)c2csc3c2CCCCC3)cc1	20 µM (active)	
CC(C)NC(=O)c1nn(-c2ccccc2F)nc1CO		2.75%
O=C(c1ccccc1)c1ccc2nc(N3CCCCC3)c3nncn3c2c1	20 µM (active)	
COc1ccc(S(=O)(=O)Nc2ccc(O)c(Sc3nc4ccccc4s3)c2)cc1	31.6 µM (active)	
Cn1c(=O)c2sccc2n2c(CCC(=O)NCc3ccccc3Cl)nnc12		-16.2%
Cc1ccc(C(=O)Oc2ccc(C(=S)N3CCOCC3)cc2)cc1		26%
Cc1nn(-c2ccccc2)c(Cl)c1C(=O)Nc1ccccc1	11.2 µM (active)	
CCS(=O)(=O)N1CCc2cc(C(=O)N3CCN(c4ccccc4OC)CC3)ccc21		-2.38%
CCc1ccccc1OCCSc1nc(-c2cccs2)nc2cc(=O)[nH]n12		2.88%
O=C(COc1ccc(Cl)cc1)Nc1ccccc1OCc1cc(=O)n2ccccc2n1		12.3%
O=C1Nc2ccc([N+](=O)[O-])cc2C1=Nc1cccc(CO)c1		-7.38%
COc1ccccc1CNC(=O)Cn1nc(C)c2nn(-c3ccc(Cl)cc3)c(C)c2c1=O		6.06%
CN(c1ccccc1)S(=O)(=O)c1cc(C(=O)Nc2nc3ccccc3[nH]2)ccc1Cl	15.8 µM (active)	
